High-throughput results deposited in PubChem BioAssay by National Center for Advancing Translational Sciences (NCATS).
HP1b chromo inh = HTS for Inhibitors of HP1-beta Chromodomain Interactions with Methylated Histone Tails. AlphaScreen HP1-beta / biotin-H3K9me3 peptide binding. Potency, µM (series often up to 114 µM), actives largely listed as inhibitors. actives 0.56% (n = 390,000). Chromobox protein homolog 1 (Homo sapiens), P83916; note: nearly all actives have a fitted effect of over 70% in size
Target sequence (P83916 whole entry, looked up): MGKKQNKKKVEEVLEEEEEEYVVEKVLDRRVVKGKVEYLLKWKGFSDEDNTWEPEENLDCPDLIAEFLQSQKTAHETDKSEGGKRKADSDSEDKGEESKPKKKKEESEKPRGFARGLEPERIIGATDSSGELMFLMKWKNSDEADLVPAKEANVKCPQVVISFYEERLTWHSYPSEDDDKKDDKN
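HP1-beta protein (50 nM final) preincubated 30 min at room temperature with biotinylated H3(1-18)K9me3 peptide (50 nM) in PBS pH 7.4, 0.01% Tween-20, then compound added for 30 min. AlphaScreen streptavidin donor/nickel chelate acceptor beads (10 ug/mL final), 30 min dark, luminescence read.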
JMJD2A Tudor inh = qHTS Assay for Inhibitors of JMJD2A-Tudor Domain; Lysine-specific demethylase 4A (Homo sapiens), O75164; AlphaScreen JMJD2A-Tudor / H3K4me3 peptide binding; Potency, µM (series often up to 114 µM), usual class: inhibitors; actives 4.4% (n = 390,000); note: nearly all actives have a fitted effect of over 50% in size
Sfp PPTase inh = qHTS Assay for Inhibitors of Bacillus subtilis Sfp phosphopantetheinyl transferase (PPTase); 4'-phosphopantetheinyl transferase ffp (Bacillus subtilis), Q9F4F7; Potency, µM, actives largely listed as inhibitors; AID 1490, 2009; actives 3.5% (n = 310,000); Biochemical Sfp PPTase activity, qHTS;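 note: the enzyme is Sfp with the accession as filed and its product quenches rhodamine fluorescence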
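With Hepes-Na pH 7.6 buffer containing 10 mM MgCl2, Sfp (15 nM) modified BHQ-2-YbbR (12.5 uM) using rhodamine-CoA (5 uM). Two reads 30 minutes apart at 525/598 nm yielded each well's rate.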
G9a block = qHTS Assay for Inhibitors of Histone Lysine Methyltransferase G9a. G9a H3K9 monomethylation, AlphaScreen, 2 h. Histone-lysine N-methyltransferase EHMT2 (Homo sapiens), Q96KQ7. Potency, µM (top dose mostly 102 µM), actives largely listed as inhibitors. actives 8.8% (n = 350,000). AID 504332, 2011; note: nearly all actives have a fitted effect of over 75% in size
Target sequence (Q96KQ7 913-1193 limits assumed): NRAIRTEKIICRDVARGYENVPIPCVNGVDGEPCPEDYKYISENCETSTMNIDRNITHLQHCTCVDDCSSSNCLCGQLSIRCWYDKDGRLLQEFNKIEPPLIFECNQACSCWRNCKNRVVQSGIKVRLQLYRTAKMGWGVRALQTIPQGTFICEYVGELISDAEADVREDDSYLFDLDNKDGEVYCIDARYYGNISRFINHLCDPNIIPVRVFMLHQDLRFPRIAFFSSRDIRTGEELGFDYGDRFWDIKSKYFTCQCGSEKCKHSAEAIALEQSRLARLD
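Chemiluminescent proximity detection of H3K9 monomethylation, read after 10 min bead incubation in the dark. Reaction: 20 nM G9a, 500 nM biotin-H3K9 peptide, 20 uM SAM cofactor, 2 h, room temperature, following 15 min enzyme-compound preincubation.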
BAZ2B block = qHTS Assay for Inhibitors of BAZ2B; Bromodomain adjacent to zinc finger domain protein 2B (Homo sapiens), Q9UIF8; actives 4.4% (n = 360,000); AID 504333, 2011; Potency, µM (titrated, usually from 114 µM), actives largely listed as inhibitors; AlphaScreen BAZ2B-H3K14Ac peptide displacement; note: nearly all actives have a fitted effect of over 60% in size
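Multi-concentration screen (max 110 uM) measuring displacement of acetylated histone H3 peptide from BAZ2B by AlphaScreen, using 50 nM protein, 50 nM peptide and 10 ug/mL streptavidin donor plus Ni-chelate acceptor beads.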
Hits are given with their value; – = inactive; ? = inconclusive; · = not tested or not shown; ! = a repeat was not active; [ ] = dose if it differs, or a comment. Compounds with a hit are over-represented: about 12% of the library has one in this group of screens. Calls come from the whole dose curve; as a rule, active = well fitted curve in the direction sought with a large enough effect; inconclusive = small, poorly fitted or top-dose-only effect, or another doubt; inactive = no such curve, though single readings can be large; an effect the other way counts as inactive or inconclusive.

SMILES | HP1b chromo inh | JMJD2A Tudor inh | Sfp PPTase inh | G9a block | BAZ2B block
CCC#CCOCC(=S)Nc1ccccc1 | · | · | – | · | ·
Cc1ccc(C([O-])=C(C(=S)NCc2ccccc2)[n+]2cccc(CO)c2)cc1[N+](=O)[O-] | – | ? | · | · | ·
CCOC(=O)c1c(NC(=O)CCCOc2ccccc2C)sc2c1CCC(C)C2 (stereo unspecified) | – | – | · | – | –
CCCc1nnc(NC(=O)CSc2ncn[nH]2)s1 | – | – | – | 35µM | –
CC(N)=NCCCC[C@@H](N)C(=O)O | · | · | · | 10µM! | ·
CC(NS(=O)(=O)c1ccccc1)C(=O)NC1CCCC1 (stereo unspecified) | – | – | – | – | –
COc1cccc(OC)c1OCCCCN1CCCC1 | ? | 7.9µM | – | ? | ?
O=C(NC(=S)Nn1cnnc1)c1ccccc1 | – | – | · | –[2.33 µM] | –
CCN1C(=O)/C(=C/c2cnn(CC)c2C)SC1=S | – | – | – | – | –
CCCNC(=O)CCc1nnc2ccc(N3CCN(c4cccc(OC)c4)CC3)nn12 | – | – | · | – | –
CC(=O)C(C)n1c(CN2CCN(C(=O)c3ccco3)CC2)nc2c1c(=O)n(C)c(=O)n2C (stereo unspecified) | – | – | – | · | –
CC(C)NC(=O)N1CC2(CCN(S(=O)(=O)c3ccccc3)CC2)C1 | · | · | – | –[12.7 µM] | ·
Cc1cnc(NC(=O)CN2C(=O)C3CC=CCC3C2=O)s1 (stereo unspecified) | – | 56µM | – | – | ·
COc1ccccc1NC(=S)NC(=O)C(C)(C)C | – | – | – | 39.8µM | –
CC1CCC/C(=N\NC(=S)Nc2ccccc2)C1 (stereo unspecified) | – | 79µM | – | 7.9µM | ?
Cc1ccc(S(=O)(=O)Nc2cc3c(cc2NCc2ccccc2)n(C)c(=O)n3C)c(C)c1 | – | ? | · | 11µM | 50µM
Cc1ccc(CNC(=O)CN(c2ccc(Cl)cc2)S(C)(=O)=O)cc1 | – | – | – | – | –
COc1ccc(-n2cc(-c3ccc(OC)c(OC)c3)[nH]c2=S)cc1 | ? | 3.2µM | 45µM | 0.89µM | –
CCc1noc(C)c1C(=O)Nc1nc2ccc(F)cc2s1 | – | – | · | 15.8µM | –
CCN(CC)c1ccc(NS(=O)(=O)c2ccc3c(c2)CCCN3C(C)=O)c(C)c1 | – | 50.1µM | · | 11.2µM | 39.8µM
CC(C)(/C=N/O)/[N+]([O-])=C/c1ccccc1 | – | – | – | 50µM | –
CC1CCN(S(=O)(=O)c2ccc(S(=O)(=O)N3CCC4(CC3)OCCO4)cc2)CC1 | – | – | – | 11µM | –
O=C(Nc1ccc(C(=O)N2CCN(c3ccc(Cl)cc3)CC2)cc1)C1=CSCCO1 | – | ? | – | – | –
COc1ccc(C2c3[nH]c4ccccc4c3CCN2CCCn2cccn2)c(C)c1C (stereo unspecified) | – | ? | – | 40µM | ?
Cc1cc(=O)n2[nH]c(C(=O)O)nc2n1 | – | 8.9µM | ? | ? | ?
SMILES | HP1b chromo inh | JMJD2A Tudor inh | Sfp PPTase inh | G9a block | BAZ2B block
CC1CCc2sc(C(=O)NNC(=O)c3ccncc3)cc2C1 (stereo unspecified) | – | – | · | –[2.33 µM] | –
CC1CSc2nc3sc4c(c3c(=O)n21)CCCC4 (stereo unspecified) | – | – | ? | 20µM | –
CCOc1ccc(N2C(=O)CSC2=S)cc1 | – | – | – | – | –
CCc1ccc(S(=O)(=O)c2cn(C)c3cc(N4CCC(C)CC4)c(F)cc3c2=O)cc1 | – | – | · | – | –
O=C(N/N=C/C1=C(N2CCOCC2)C(=C\c2ccccc2)/CC1)Nc1ccccc1 | – | – | – | – | –
COc1ccc(-n2c(CCC(=O)O)ccc2-c2ccccc2)cc1 | – | – | – | 50µM | ?
Cc1c(C(=O)Nc2nc3ccccc3[nH]2)oc2ccc(Br)cc12 | – | – | 14µM | – | –
CCN(CC)CCCN1C(=O)C(O)=C(C(=O)c2ccc(C)o2)C1c1cccs1 (stereo unspecified) | · | · | – | –[12.7 µM] | –
CCOc1cnc(-c2ccc(Cl)cc2)o1 | – | – | – | ? | –
CC(=O)Nc1ccc(C(=O)Nc2nc(-c3ccccn3)cs2)cc1 | – | 56µM | 16µM | ? | 5.6µM
Oc1ccc(Br)cc1-c1n[nH]c(=S)n1Cc1ccccc1 | – | ? | – | 6.31µM | –
O=c1c2cccnc2[nH]c(=S)n1Cc1ccccc1 | – | – | – | – | –
CCCn1nnnc1NCc1ccc(N2CCCC2)cc1 | – | – | – | 3.55µM | –
CCOC(=O)CN1C(=O)NC2(CCCc3ccccc32)C1=O (stereo unspecified) | – | – | – | – | –
CCOc1ccc(NC(=O)CN2CCN(c3ccc(Cl)cc3)CC2)cc1 | – | – | · | –[12.7 µM] | –
Nc1cc2c(cc1O)CCCC2 | ? | 2.51µM | 4.47µM | · | –
COc1cccc(Nc2c(Nc3cccc(OC)c3)c(=O)c2=O)c1 | – | – | – | – | ?
CCOc1ccc(/C=N/NS(=O)(=O)c2ccc(C)cc2)cc1OC | – | – | – | ? | –
COCCN(CCOC)c1nc(C)nc2c1nc(-c1ccccc1)n2CCN1CCOCC1 | · | · | – | · | ·
COc1cccc(OCCn2cccc2/C=C2/C(=N)N3OC(C)=CC3=NC2=O)c1 | – | – | – | 18µM | ?
NNc1nc2ccccc2c(=O)n1Cc1ccccc1 | – | ? | 20µM | · | –
O=C(Nc1ccc(F)cc1Cl)C1CCN(C(=O)Nc2ccccc2)CC1 | – | – | – | – | –
CN1CCC2(CCN3CCc4c(oc5ccccc45)C3C2)N(C)C1=O (stereo unspecified) | · | · | · | 15.8µM! | ·
